Data: PubChem BioAssay AID875 (National Center for Advancing Translational Sciences (NCATS), 2007)
Among all 75,000 compounds or so, about 35 (0.05%) were called active. Entries that show only a call come without a potency. The sample holds actives, similar compounds and a random draw of the others, so the mix is not that of the screen. Values without a mark were called inactive. The call rests on the fitted dose curve; in most records, active means well fitted inhibition curve with a large enough effect; inconclusive means small, poorly fitted or top-dose-only effect; inactive means no such curve, though single readings can be large or run the other way.

biological target: Breast cancer type 1 susceptibility protein (Homo sapiens) (UniProt P38398); experiment: qHTS Assay for Inhibitors of BRCT-Phosphoprotein Interaction (Green Fluorophore); details: BRCA1 BRCT-phosphopeptide binding, green fluorescence polarization; series mostly up to 76.9 µM
Sequence (P38398 whole entry, looked up): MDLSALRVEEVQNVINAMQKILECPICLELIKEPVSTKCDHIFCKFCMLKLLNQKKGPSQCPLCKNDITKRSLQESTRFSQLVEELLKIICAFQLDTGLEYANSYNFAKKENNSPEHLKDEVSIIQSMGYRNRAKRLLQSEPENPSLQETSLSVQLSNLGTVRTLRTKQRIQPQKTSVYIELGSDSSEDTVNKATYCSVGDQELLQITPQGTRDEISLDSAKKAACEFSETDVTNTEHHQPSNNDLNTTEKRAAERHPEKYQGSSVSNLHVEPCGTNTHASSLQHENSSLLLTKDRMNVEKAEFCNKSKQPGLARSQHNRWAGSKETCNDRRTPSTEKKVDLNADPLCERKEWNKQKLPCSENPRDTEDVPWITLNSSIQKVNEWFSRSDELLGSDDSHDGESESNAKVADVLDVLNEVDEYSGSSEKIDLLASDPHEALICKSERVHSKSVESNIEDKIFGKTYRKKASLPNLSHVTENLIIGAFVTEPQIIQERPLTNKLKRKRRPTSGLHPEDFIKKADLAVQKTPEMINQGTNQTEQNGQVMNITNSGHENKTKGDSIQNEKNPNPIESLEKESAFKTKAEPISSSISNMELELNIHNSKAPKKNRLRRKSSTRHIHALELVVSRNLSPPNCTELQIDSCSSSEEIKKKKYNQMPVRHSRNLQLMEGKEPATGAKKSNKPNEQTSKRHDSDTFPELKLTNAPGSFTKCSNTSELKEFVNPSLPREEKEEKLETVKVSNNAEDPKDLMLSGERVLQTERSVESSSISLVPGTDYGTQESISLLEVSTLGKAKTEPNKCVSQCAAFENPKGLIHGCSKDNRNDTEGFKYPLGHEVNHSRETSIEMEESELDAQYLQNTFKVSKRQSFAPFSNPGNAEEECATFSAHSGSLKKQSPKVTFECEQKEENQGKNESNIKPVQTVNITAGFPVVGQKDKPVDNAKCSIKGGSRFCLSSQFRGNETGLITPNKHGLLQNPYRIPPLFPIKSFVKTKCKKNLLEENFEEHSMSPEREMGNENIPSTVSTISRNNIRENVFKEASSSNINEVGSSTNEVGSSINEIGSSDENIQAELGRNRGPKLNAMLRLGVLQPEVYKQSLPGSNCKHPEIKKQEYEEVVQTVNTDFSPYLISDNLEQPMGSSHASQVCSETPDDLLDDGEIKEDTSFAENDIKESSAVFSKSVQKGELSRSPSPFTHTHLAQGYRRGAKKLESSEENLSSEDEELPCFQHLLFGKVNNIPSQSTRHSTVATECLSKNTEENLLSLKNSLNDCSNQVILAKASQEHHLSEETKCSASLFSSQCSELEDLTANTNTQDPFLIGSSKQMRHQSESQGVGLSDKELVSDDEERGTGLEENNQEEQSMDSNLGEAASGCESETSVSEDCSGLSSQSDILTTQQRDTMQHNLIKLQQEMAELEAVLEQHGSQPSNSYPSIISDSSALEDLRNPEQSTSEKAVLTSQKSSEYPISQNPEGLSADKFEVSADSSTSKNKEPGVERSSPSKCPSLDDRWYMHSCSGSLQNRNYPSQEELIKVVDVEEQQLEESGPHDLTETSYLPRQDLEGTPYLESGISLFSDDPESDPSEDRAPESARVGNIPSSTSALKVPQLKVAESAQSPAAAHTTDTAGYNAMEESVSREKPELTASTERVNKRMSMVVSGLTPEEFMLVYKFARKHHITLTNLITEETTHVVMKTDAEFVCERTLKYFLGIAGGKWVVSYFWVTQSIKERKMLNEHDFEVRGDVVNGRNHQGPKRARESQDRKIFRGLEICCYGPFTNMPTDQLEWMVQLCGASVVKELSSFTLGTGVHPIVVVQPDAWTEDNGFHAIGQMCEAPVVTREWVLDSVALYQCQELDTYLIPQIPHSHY
Description: NIH Molecular Libraries Screening Centers Network [MLSCN]
NIH Chemical Genomics Center [NCGC]
PI Name: Natarajan, Amarnath; University of Texas
A complex of BRCT (C-terminal portion of BRCA1, MW ~35 kDa, His-tagged) and fluorescently labeled pBACH1 phosphorylated 10 aa peptide fragment of BACH1, a helicase implicated in DNA repair, is incubated with library members. Inhibitors of BRCT-pBACH1 binding are detected by a decrease in the fluorescence polarization (FP) of the fluorophore. In order to minimize the effect of fluorescence artifacts and to increase the overall robustness of the screen, the compound library members were incubated in separate reactions with fluorescein labeled probe-protein complexes. Protein and labeled probes were supplied by Dr. Amarnath Natarajan, Department of Pharmacology and Toxicology, University of Texas Medical Branch Galveston, TX.
Assay Buffer: 16mM Na2HPO4, 4 mM NaH2PO4, 150 mM NaCl, 1 mM EDTA, 1 mM DTT, 0.02% NaN3, and 0.01% Tween 20 at pH 7.3.
100 nM labeled decapeptide/250 nM protein in columns 1, 2, 5 - 48. Titration of unlabeled decapeptide control (from 10 mM, then 1:2 dilution in duplicate) pin-transferred to column 2, rows 1 to 16. Column 1 is neutral.
Three uL of reagents were dispensed to 1536-well Greiner black solid-bottom plates. Compounds and controls (23 nL) were transferred
via Kalypsys PinTool. The plates were incubated for 12 min at room temperature, and then read on ViewLux (Perkin-Elmer) High throughput CCD imager using FITC for the fluorescein-labeled decapeptide probe polarization filter sets. During dispense, reagent bottles were kept submerged into 4 deg C water bath and all liquid lines were covered with aluminum foil to minimize probe and protein degradation. All screening operations were performed on a Kalypsys robotic system (Kalypsys, Inc., San Diego, CA) containing one RX-130 and two RX-90 anthropomorphic robotic arms. The timing and order of assay plates passing through the screening system were adjusted such that each compound library plate was assayed against the fluorescein- and rhodamine-labeled assay systems at immediately adjacent time points.
Potency means the concentration at half of the fitted maximal effect.

| Compound | activity change, negative = inhibition | Potency |
| --- | --- | --- |
| c1csc(-c2cn3c(n2)SCC3)c1 | inactive | – |
| N#CCC(=O)NC(=O)NCC1CC1 | inactive | – |
| CC(=O)NC1CC2CCCC(C1)N2CC(=O)Nc1ccccc1 (stereo unspecified) | inactive | – |
| CN1CCCC1CCO[C@@](C)(c1ccccc1)c1ccc(Cl)cc1 (stereo partly specified) | -4.61% [at 3.08 µM] | – |
| COC(=O)[C@@H]1C[C@@]2(O)[C@H](O)[C@H](O)[C@H](O)C[C@H]2N1Cc1ccc(C)s1 | inactive | – |
| Cn1c(SCC(=O)Nc2cccc(NC(=O)c3cccs3)c2)nnc1-c1ccncc1 | inactive | – |
| CN(C)/C=N/c1cc(=O)n(C)c(=O)n1CC1CC1 | inactive | – |
| CCOC(=O)C(C)Oc1cccc2c(=O)n(CC(=O)N3CCc4ccccc43)ccc12 (stereo unspecified) | inactive | – |
| CCC1CCCCN1C(=O)Nc1cccc(NC(=O)N2CCCCC2CC)c1 (stereo unspecified) | inactive | – |
| CCCOc1ccc(C2C(C(=O)c3ccc(C)o3)=C(O)C(=O)N2CCCn2ccnc2)cc1 (stereo unspecified) | inactive | – |
| Cc1c(C(=O)CN2CCOCC2)[nH]c2ccccc12 | inactive | – |
| CC(=O)OCC(=O)[C@@]1(O)CCC2C3CCC4=CC(=O)CC[C@@]4(C)[C@]3(F)C(O)C[C@]21C (stereo partly specified) | -2.43% [at 3.08 µM] | – |
| Cc1cc(NC(=O)COC(=O)c2ccc(F)c(S(=O)(=O)N3CCOCC3)c2)no1 | inactive | – |
| CC1CCCCC1NC(=O)CSc1nnc(N)s1 (stereo unspecified) | inactive | – |
| Nc1nnc(C2CCCC2)s1 | inactive | – |
| Cc1ccc(S(=O)(=O)C(C#N)c2nc3ccccc3nc2N2CCCC2)cc1C (stereo unspecified) | inactive | – |
| O=C(O)[C@H](CCc1ccccn1)c1ccccc1 | 0.305% [at 15.4 µM] | – |
| COc1cc(-c2nc(S(=O)(=O)c3ccc(Cl)cc3)c(N(C)C)o2)cc(OC)c1OC | inactive | – |
| COc1ccc(-c2nnco2)cc1OC | inactive | – |
| CC1(C)OC2CC(=O)OC[C@@]23C1CC(=O)[C@]1(C)C3CC[C@@]2(C)C(c3ccoc3)OC(=O)C3O[C@@]321 (stereo partly specified) | inactive | – |
| Cc1ccc(S(=O)(=O)NC(=O)NN2C[C@H]3CCC[C@@H]3C2)cc1 | inactive | – |
| O=C(CC1NCCNC1=O)Nc1ccc(Oc2ccccc2)cc1 (stereo unspecified) | inactive | – |
| COc1ncc2nc(-c3ccc(Cl)cc3)c(=O)n(-c3ccccc3)c2n1 | inactive | – |
| Cc1ccc(C(c2nnnn2CS(=O)(=O)c2ccc(C)cc2)N2CCC(C(N)=O)CC2)cc1 (stereo unspecified) | inactive | – |
| CO[C@H]1COC(=O)[C@@H](C)NC(=O)C/C=C\[C@@H](C)[C@H](OC)COC(=O)C/C=C\[C@@H]1C | -2.28% [at 15.4 µM] | – |
| COc1ccc(-n2c(SCC(=O)OC(C)C)nnc2-c2ccccn2)cc1 | inactive | – |

| Compound | activity change, negative = inhibition | Potency |
| --- | --- | --- |
| O=C(Nc1cccc2c1CCCC2)C1CCN(C(=O)NC2CCCCC2)CC1 | inactive | – |
| CCCc1nc2ccccc2c(=O)n1/N=C/c1ccc(O)c(O)c1 | inactive | – |
| CCOc1ccc2[nH]c(=O)c(CN(Cc3nnnn3CCc3ccccc3)CC3CCCO3)cc2c1 (stereo unspecified) | inactive | – |
| CCCn1c(=O)c2[nH]c(C3CCCC3)nc2n(CCC)c1=O | inactive | – |
| CCCC(NC(=O)c1ccccc1)c1nc2ccccc2n1Cc1ccc(C(=O)OC)o1 (stereo unspecified) | inactive | – |
| CCCOC(=O)Cc1c(O)c2ccccc2[nH]c1=O | inactive | – |
| CCCN1[C@H](C(=O)OC)C[C@@]2(O)[C@@H](O)[C@@H](O)[C@@H](O)C[C@@H]12 | inactive | – |
| O=S(=O)(NCc1cccnc1)c1ccc(Br)s1 | inactive | – |
| CCc1c(C)nc(N)n2c(SCC(=O)N3CCN(c4ccccc4)CC3)nnc12 | inactive | – |
| CC(C)n1c(C(O)c2ccccc2)nc2ccccc21 (stereo unspecified) | inactive | – |
| CCOC(=O)C1C(=O)OC2(CCCC2)C1C(=O)OCC (stereo unspecified) | inactive | – |
| CC(=O)c1ccc(-n2nnnc2SCC(=O)N2CCN(C(=O)c3ccco3)CC2)cc1 | inactive | – |
| C[C@H](CCC(=O)O)[C@H]1CC[C@@H]2[C@H]3CC[C@H]4C[C@H](O)CC[C@@]4(C)[C@@H]3CC[C@@]21C | -0.353% [at 15.4 µM] | – |
| O=C(c1c(Cl)nc2sccn12)N1CCCc2ccccc21 | inactive | – |
| O=C(CSc1nnc(-c2cccnc2)n1Cc1ccco1)c1ccc(Cl)c(Cl)c1 | inactive | – |
| Cc1ccc(N(C(=O)CC2NC(=O)NC2=O)C2(C(=O)NC3CCCC3)CCCCC2)cc1 (stereo unspecified) | inactive | – |
| CC(=O)O[C@]1(C(C)=O)CC[C@@H]2[C@@H]3C=C(C)C4=CC(=O)CC[C@@]4(C)[C@H]3CC[C@]21C | inactive | – |
| O=C(Nc1ccccc1N1CCCCC1)c1ccc2nccnc2c1 | inactive | – |
| CCOc1ccc(C2C(C(=O)O)c3ccccc3C(=O)N2CCN2CCOCC2)cc1 (stereo unspecified) | inactive | – |
| COC(=O)[C@@H]1C[C@@]2(O)[C@H](O)[C@H](O)[C@H](O)C[C@H]2N1Cc1ccc(C(C)(C)C)cc1 | inactive | – |
| N#Cc1c(NC(=O)CSc2nc3ccccc3c(=O)n2Cc2ccco2)sc2c1CCCC2 | inactive | – |
| CCN(CC)C(=O)CSc1nnc(-c2cnccn2)n1-c1ccc(C)cc1 | inactive | – |
| Cc1nnc(NC2=NCCCCC2)o1 | inactive | – |
| CCOC(=O)c1cc2n(c1N)-c1ccccc1C2=O | – | 15.8 µM (active) |
| CCSc1ncnc2c(C#N)c3n(c12)CCCCC3 | inactive | – |
| CN(C)CCNC(=O)C(C(=O)c1ccccc1)n1ccccc1=O (stereo unspecified) | inactive | – |

| Compound | activity change, negative = inhibition | Potency |
| --- | --- | --- |
| COCCN(C(=O)CCC(=O)Nc1ccccn1)C(C(=O)NCCC(C)C)c1ccc(OC)cc1 (stereo unspecified) | inactive | – |
| CC(C)NC(=O)N1CC[C@@]2(CCCN(C(=O)c3cccc(F)c3)C2)C1 | inactive | – |
| CC1(C)Cc2cccc(OCC(=O)Nc3nccs3)c2O1 | inactive | – |
| O=C1c2ccccc2S(=O)(=O)N1CC(O)Cn1c2ccccc2c2ccccc21 (stereo unspecified) | inactive | – |
| CN(CCOc1ccc(CC2SC(=O)NC2=O)cc1)c1ccccn1 (stereo unspecified) | -0.73% [at 3.08 µM] | – |
| CCOc1ccc(Cn2nnc(C(=O)NCc3ccccc3)c2N)cc1 | inactive | – |
| Cc1cc(C)c(S(=O)(=O)NCCCN2CCOCC2)cc1Br | inactive | – |
| COc1ccc(NC(=O)CSc2nnc(-c3cccs3)n2Cc2ccco2)cc1OC | inactive | – |
| O=C(Cn1nc(Cc2cccnc2)c2ccccc2c1=O)NCC1CCCO1 (stereo unspecified) | inactive | – |
| c1ccc2c(CNn3cnnc3)cccc2c1 | inactive | – |
| Cc1csc(-c2nc3ccccc3n2C)n1 | inactive | – |
| Cc1occc1C(=O)Nc1cccc(Cn2cccn2)c1 | inactive | – |
| O=c1c(O)c(-c2ccc(O)cc2)oc2ccccc12 | -3.22% [at 3.08 µM] | – |
| O=C(COc1ccc(S(=O)(=O)NCCc2ccccc2)cc1)N1CCCC1 | inactive | – |
| O=C(NCC12CC3CC(C1)CC(CNC(=O)N1CCCC1)(C3)C2)N1CCCC1 | inactive | – |
| CC(C)C[C@H](NC(=O)NCCc1ccc(Cl)cc1)C(=O)O | inactive | – |
| O=c1[nH]nc(CSCc2ccccc2Cl)[nH]1 | inactive | – |
| Cc1cc(NCc2ccco2)n2c(nc3ccccc32)c1C#N | inactive | – |
| O=C(NCCCN1CCOCC1)c1cc(-c2ccc(Cl)cc2)on1 | inactive | – |
| CCN(CC)S(=O)(=O)c1ccc2nc(CSc3nnnn3-c3ccc(O)cc3)[nH]c2c1 | inactive | – |
| COC(=O)Nc1ccc(S(=O)(=O)N(C)CC(F)(F)C(F)F)cc1 | inactive | – |
| CC(C(=O)Nc1ccccc1-c1ccccc1)N1CCOCC1 (stereo unspecified) | inactive | – |
| CC(=O)c1sc2nc(SCC(=O)N3CCCCC3)[nH]c(=O)c2c1C | inactive | – |
| Cn1nc(-c2ccc(N3CCOCC3)c(NC(=O)c3ccccc3)c2)c2ccccc2c1=O | inactive | – |
| O=C1OC(C(O)CO)C(O)=C1O (stereo unspecified) | -0.826% [at 3.08 µM] | – |
| Cc1c2cnn(-c3ccccc3)c(=O)c2c(C)n1CCCC(=O)N1CCN(C)CC1 | inactive | – |

| Compound | activity change, negative = inhibition | Potency |
| --- | --- | --- |
| COc1ccc(OC)c(C(=O)c2ccc(C(=O)O)cc2)c1 | inactive | – |
| S=c1[nH]nc(SCc2ccccc2Cl)c2[nH]cnc12 | -0.607% [at 15.4 µM] | – |
| Cc1ccc(C)c(NC(=O)C2CC(=O)N(C(C)C)C2)c1 (stereo unspecified) | inactive | – |
| Cc1ccc(OS(=O)Nc2cccc3nccnc23)cc1 (stereo unspecified) | inactive | – |
| CCOC(=O)N1CCN(C(=O)C2CC(c3ccc(F)cc3)=NO2)CC1 (stereo unspecified) | inactive | – |
| COC1C[C@@H](O[C@@H]2C(C)C(=O)OC(C)C(C)C(O)C(C)C(=O)[C@@]3(CO3)CC(C)C(OC3OC(C)CC(N(C)C)C3O)C2C)OC(C)[C@@H]1O (stereo partly specified) | -1.55% [at 3.08 µM] | – |
| Fc1ccc(-c2ccc(-c3nn4c(-c5ccco5)nnc4s3)o2)cc1 | inactive | – |
| Cc1ccc(-c2noc(-c3ccccc3C(=O)NCC3CCCO3)n2)cc1 (stereo unspecified) | inactive | – |
| C/C(O)=C\c1nc(=O)c2c(C)cc(C)nc2n1-c1ccccc1 | inactive | – |
| Cc1c(S(=O)(=O)O)ccc(N=Nc2c(O)c(C(=O)O)cc3ccccc23)c1Cl | -3.5% [at 15.4 µM] | – |
| CSCCC1NC2(C(=O)Nc3ccc(Cl)cc32)[C@@H]2C(=O)N(C3CCCC3)C(=O)[C@H]12 (stereo partly specified) | inactive | – |
| CCNc1nc(NCC)nc(N(C)n2cnnc2)n1 | inactive | – |
| COC(=O)[C@@H]1C[C@H]2CC[C@H](O)C[C@H]2N1Cc1ccc(N2CCN(C)CC2)cc1 | inactive | – |
| CCS(=O)(=O)N(C)[C@@H]1c2cc(C#N)ccc2OC(C)(C)[C@H]1O | inactive | – |
| Cc1cccc(-c2cc(=O)c3cc(C)ccc3o2)c1 | inactive | – |
| CCCCCCCCCc1ccc(OCCOCCOCCOCCOCCOCCOCCOCCOCCO)cc1 | inactive | – |
| CCNC(=O)CN(c1ccc(C)cc1)S(=O)(=O)c1ccc(SC)cc1 | inactive | – |
| O=C(c1csnn1)N1CCC[C@@]2(CCN(Cc3nccs3)C2)C1 | inactive | – |
| CCC1=C(OC(=O)N(CC)CC)N2C(=O)OC(=NCCc3c[nH]c4ccccc34)[C@]2(C)[C@H]2C1=CC[C@H]1C(=O)N(CC)C(=O)[C@H]12 | inactive | – |
| Cc1nc(C)c(C(=O)Nc2cccc(C)c2C)o1 | inactive | – |
| O=c1c2c(nc3n1CCCCC3)sc1c(O)cccc12 | inactive | – |
| Cc1cc(C)c(C#N)c(SCS(=O)c2ccc(C(C)(C)C)cc2)n1 (stereo unspecified) | inactive | – |
| COCc1[nH]nc2c1C(C1C=CCCC1)C(C#N)=C(N)O2 (stereo unspecified) | inactive | – |
